The values below come from publication PMC9911399, “Two distinct binding modes provide the RNA-binding protein RbFox with extraordinary sequence specificity”.

Residue numbers refer to the chain shown, from its start. In all, about 16,000 sequences were measured (“ka relative to ugcaugu”: median about 0.0091, highest 2% from about 0.032 on). This is one part of a sample in which the highest values are shown more often than they occur.

The labels stand for the following.
T1: RBFOX1 RRM (Homo sapiens, UniProt Q9NWB1 109-208)
T1 sequence: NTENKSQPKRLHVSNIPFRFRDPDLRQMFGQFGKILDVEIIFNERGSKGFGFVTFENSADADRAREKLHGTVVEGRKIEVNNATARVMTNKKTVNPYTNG

B1: CAGCUCA (DNA:RNA)
RNA: GGGAGACCGGAAUUCAGAUUGUCCCAGCUCAUUAAAUCCCGUCGUAGCCACCA
DNA 1: CAATCTGAATTCCGGTCTCCC
DNA 2: TGGTGGCTACGACGGGATT
B2: GUAUCUG (DNA:RNA)
RNA: GGGAGACCGGAAUUCAGAUUGUCCGUAUCUGUUAAAUCCCGUCGUAGCCACCA
DNA 1: CAATCTGAATTCCGGTCTCCC
DNA 2: TGGTGGCTACGACGGGATT
B3: AAUGCCC (DNA:RNA)
RNA: B1 RNA with C25A, G27U, C28G, U29C, A31C
DNA 1: CAATCTGAATTCCGGTCTCCC
DNA 2: TGGTGGCTACGACGGGATT
B4: UGAACGA (DNA:RNA)
RNA: B2 RNA with G25U, U26G, U28A, U30G, G31A
DNA 1: CAATCTGAATTCCGGTCTCCC
DNA 2: TGGTGGCTACGACGGGATT
B5: CUAGAGG (DNA:RNA)
RNA: B2 RNA with G25C, U28G, C29A, U30G
DNA 1: CAATCTGAATTCCGGTCTCCC
DNA 2: TGGTGGCTACGACGGGATT
B6: UAGCGUU (DNA:RNA)
RNA: B1 RNA with C25U, U29G, C30U, A31U
DNA 1: CAATCTGAATTCCGGTCTCCC
DNA 2: TGGTGGCTACGACGGGATT
B7: UGACAAC (DNA:RNA)
RNA: B1 RNA with C25U, A26G, G27A, U29A, C30A, A31C
DNA 1: CAATCTGAATTCCGGTCTCCC
DNA 2: TGGTGGCTACGACGGGATT
B8: AACUUUA (DNA:RNA)
RNA: B1 RNA with C25A, G27C, C28U, C30U
DNA 1: CAATCTGAATTCCGGTCTCCC
DNA 2: TGGTGGCTACGACGGGATT
B9: GCUGCUG (DNA:RNA)
RNA: B2 RNA with U26C, A27U, U28G
DNA 1: CAATCTGAATTCCGGTCTCCC
DNA 2: TGGTGGCTACGACGGGATT
B10: UGAGGAG (DNA:RNA)
RNA: B2 RNA with G25U, U26G, U28G, C29G, U30A
DNA 1: CAATCTGAATTCCGGTCTCCC
DNA 2: TGGTGGCTACGACGGGATT
B11: GCUGUCG (DNA:RNA)
RNA: B1 RNA with C25G, A26C, G27U, C28G, A31G
DNA 1: CAATCTGAATTCCGGTCTCCC
DNA 2: TGGTGGCTACGACGGGATT
B12: UGCUGAG (DNA:RNA)
RNA: B2 RNA with G25U, U26G, A27C, C29G, U30A
DNA 1: CAATCTGAATTCCGGTCTCCC
DNA 2: TGGTGGCTACGACGGGATT
B13: UGUGGUG (DNA:RNA)
RNA: B2 RNA with G25U, U26G, A27U, U28G, C29G
DNA 1: CAATCTGAATTCCGGTCTCCC
DNA 2: TGGTGGCTACGACGGGATT
B14: UGAGUUG (DNA:RNA)
RNA: B2 RNA with G25U, U26G, U28G, C29U
DNA 1: CAATCTGAATTCCGGTCTCCC
DNA 2: TGGTGGCTACGACGGGATT
B15: UGUGUGG (DNA:RNA)
RNA: B1 RNA with C25U, A26G, G27U, C28G, C30G, A31G
DNA 1: CAATCTGAATTCCGGTCTCCC
DNA 2: TGGTGGCTACGACGGGATT
B16: GUCCUGU (DNA:RNA)
RNA: B1 RNA with C25G, A26U, G27C, C30G, A31U
DNA 1: CAATCTGAATTCCGGTCTCCC
DNA 2: TGGTGGCTACGACGGGATT
B17: UGUCCGU (DNA:RNA)
RNA: B1 RNA with C25U, A26G, G27U, U29C, C30G, A31U
DNA 1: CAATCTGAATTCCGGTCTCCC
DNA 2: TGGTGGCTACGACGGGATT
B18: GCUGUUG (DNA:RNA)
RNA: B2 RNA with U26C, A27U, U28G, C29U
DNA 1: CAATCTGAATTCCGGTCTCCC
DNA 2: TGGTGGCTACGACGGGATT
B19: UGGUGUG (DNA:RNA)
RNA: B2 RNA with G25U, U26G, A27G, C29G
DNA 1: CAATCTGAATTCCGGTCTCCC
DNA 2: TGGTGGCTACGACGGGATT
B20: UGUUCGU (DNA:RNA)
RNA: B2 RNA with G25U, U26G, A27U, U30G, G31U
DNA 1: CAATCTGAATTCCGGTCTCCC
DNA 2: TGGTGGCTACGACGGGATT
B21: AUCUUGC (DNA:RNA)
RNA: B2 RNA with G25A, A27C, C29U, U30G, G31C
DNA 1: CAATCTGAATTCCGGTCTCCC
DNA 2: TGGTGGCTACGACGGGATT
B22: AUGACCA (DNA:RNA)
RNA: B1 RNA with C25A, A26U, C28A, U29C
DNA 1: CAATCTGAATTCCGGTCTCCC
DNA 2: TGGTGGCTACGACGGGATT
B23: CUAAUUG (DNA:RNA)
RNA: B2 RNA with G25C, U28A, C29U
DNA 1: CAATCTGAATTCCGGTCTCCC
DNA 2: TGGTGGCTACGACGGGATT
B24: GGCCUGU (DNA:RNA)
RNA: B1 RNA with C25G, A26G, G27C, C30G, A31U
DNA 1: CAATCTGAATTCCGGTCTCCC
DNA 2: TGGTGGCTACGACGGGATT
B25: GAUUAGC (DNA:RNA)
RNA: B2 RNA with U26A, A27U, C29A, U30G, G31C
DNA 1: CAATCTGAATTCCGGTCTCCC
DNA 2: TGGTGGCTACGACGGGATT
B26: UGCAACU (DNA:RNA)
RNA: B1 RNA with C25U, A26G, G27C, C28A, U29A, A31U
DNA 1: CAATCTGAATTCCGGTCTCCC
DNA 2: TGGTGGCTACGACGGGATT
B27: GGGCCGG (DNA:RNA)
RNA: B2 RNA with U26G, A27G, U28C, U30G
DNA 1: CAATCTGAATTCCGGTCTCCC
DNA 2: TGGTGGCTACGACGGGATT
B28: CGUCCUG (DNA:RNA)
RNA: B2 RNA with G25C, U26G, A27U, U28C
DNA 1: CAATCTGAATTCCGGTCTCCC
DNA 2: TGGTGGCTACGACGGGATT
B29: UGUUUGC (DNA:RNA)
RNA: B1 RNA with C25U, A26G, G27U, C28U, C30G, A31C
DNA 1: CAATCTGAATTCCGGTCTCCC
DNA 2: TGGTGGCTACGACGGGATT
B30: UGUUUUG (DNA:RNA)
RNA: B2 RNA with G25U, U26G, A27U, C29U
DNA 1: CAATCTGAATTCCGGTCTCCC
DNA 2: TGGTGGCTACGACGGGATT
B31: UGUGUGC (DNA:RNA)
RNA: B1 RNA with C25U, A26G, G27U, C28G, C30G, A31C
DNA 1: CAATCTGAATTCCGGTCTCCC
DNA 2: TGGTGGCTACGACGGGATT
B32: CUGUUGU (DNA:RNA)
RNA: B1 RNA with A26U, C28U, C30G, A31U
DNA 1: CAATCTGAATTCCGGTCTCCC
DNA 2: TGGTGGCTACGACGGGATT
B33: CUGUCGU (DNA:RNA)
RNA: B2 RNA with G25C, A27G, U30G, G31U
DNA 1: CAATCTGAATTCCGGTCTCCC
DNA 2: TGGTGGCTACGACGGGATT
B34: CUGUUUG (DNA:RNA)
RNA: B2 RNA with G25C, A27G, C29U
DNA 1: CAATCTGAATTCCGGTCTCCC
DNA 2: TGGTGGCTACGACGGGATT
B35: CGUUUGC (DNA:RNA)
RNA: B1 RNA with A26G, G27U, C28U, C30G, A31C
DNA 1: CAATCTGAATTCCGGTCTCCC
DNA 2: TGGTGGCTACGACGGGATT
B36: CCUGUGC (DNA:RNA)
RNA: B1 RNA with A26C, G27U, C28G, C30G, A31C
DNA 1: CAATCTGAATTCCGGTCTCCC
DNA 2: TGGTGGCTACGACGGGATT
B37: CGUUCUG (DNA:RNA)
RNA: B2 RNA with G25C, U26G, A27U
DNA 1: CAATCTGAATTCCGGTCTCCC
DNA 2: TGGTGGCTACGACGGGATT
B38: CGUGUGC (DNA:RNA)
RNA: B1 RNA with A26G, G27U, C28G, C30G, A31C
DNA 1: CAATCTGAATTCCGGTCTCCC
DNA 2: TGGTGGCTACGACGGGATT
B39: UGUUCUG (DNA:RNA)
RNA: B2 RNA with G25U, U26G, A27U
DNA 1: CAATCTGAATTCCGGTCTCCC
DNA 2: TGGTGGCTACGACGGGATT

For this assay, the target named is T1, RBFOX1 RRM. In words: EMSA; HiTS-Eq, 1 nM pool, 10 min; buffer printed only for the single-RNA assays: 10 mM Tris pH 7.5, 150 mM NaCl, 3.4 mM EDTA, 0.001% NP-40, 30 C. As to conditions: tags: His6 N-terminal (pET28a); label: 5' 32P. The procedure, abridged: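 A pool of RNA with 7 randomized nucleotides, 5′-radiolabelled and with DNA-annealed flanks, was equilibrated at 1 nM for 10 min in 50 µL with purified RbFox RRM, wild type or mutant, across increasing protein concentrations. Free RNA was separated by 8% native PAGE, excised, reverse-transcribed, barcoded by PCR and sequenced. Relative association constants were obtained from read-count changes of each RNA species versus the control reaction and normalised to the cognate motif.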
(In general: In EMSA bound probe runs differently from free probe, usually more slowly.)
B1: the binding signal is 0.00282 KA relative to UGCAUGU.

With B2, the binding signal is 0.015 KA relative to UGCAUGU.

As for B3, the binding signal was 0.00474 KA relative to UGCAUGU.

B4: the binding signal was 0.0199 KA relative to UGCAUGU.

For B5, the binding signal was 0.00494 KA relative to UGCAUGU.

In the case of B6, the binding signal is 0.0117 KA relative to UGCAUGU.

Regarding B7, the binding signal is 0.00863 KA relative to UGCAUGU.

As for B8, the binding signal is 0.000524 KA relative to UGCAUGU.

For B9, the binding signal is 0.0323 KA relative to UGCAUGU.

As to B10, the binding signal is 0.0109 KA relative to UGCAUGU.

B11: the binding signal was 0.0197 KA relative to UGCAUGU.

Regarding B12, the binding signal was 0.0319 KA relative to UGCAUGU.

Consider B13, for which the binding signal is 0.0376 KA relative to UGCAUGU.

For the molecule B14, the binding signal was 0.0276 KA relative to UGCAUGU.

Turning to B15, the binding signal was 0.0178 KA relative to UGCAUGU.

B16: the binding signal is 0.0155 KA relative to UGCAUGU.

On to B17, for which the binding signal is 0.0131 KA relative to UGCAUGU.

On to B18, for which the binding signal was 0.028 KA relative to UGCAUGU.

In the case of B19, the binding signal was 0.029 KA relative to UGCAUGU.

For B20, the binding signal was 0.0328 KA relative to UGCAUGU.

As to B21, the binding signal was 0.0138 KA relative to UGCAUGU.

With B22, the binding signal is 0.00337 KA relative to UGCAUGU.

As to B23, the binding signal was 0.013 KA relative to UGCAUGU.

As for B24, the binding signal is 0.0238 KA relative to UGCAUGU.

Regarding B25, the binding signal is 0.0124 KA relative to UGCAUGU.

For the molecule B26, the binding signal was 0.0132 KA relative to UGCAUGU.

Regarding B27, the binding signal is 0.0124 KA relative to UGCAUGU.

With B28, the binding signal was 0.0127 KA relative to UGCAUGU.

In the case of B29, the binding signal is 0.0351 KA relative to UGCAUGU.

Take B30: the binding signal was 0.0286 KA relative to UGCAUGU.

Take B31: the binding signal was 0.0333 KA relative to UGCAUGU.

For B32, the binding signal is 0.0226 KA relative to UGCAUGU.

Take B33: the binding signal is 0.0193 KA relative to UGCAUGU.

Regarding B34, the binding signal was 0.0332 KA relative to UGCAUGU.

Turning to B35, the binding signal was 0.019 KA relative to UGCAUGU.

Consider B36, for which the binding signal was 0.0232 KA relative to UGCAUGU.

B37: the binding signal was 0.0207 KA relative to UGCAUGU.

With B38, the binding signal is 0.0146 KA relative to UGCAUGU.

On to B39, for which the binding signal was 0.0328 KA relative to UGCAUGU.
